From PubChem BioAssay AID1159580 (chemical genetic matrix, 2015)
Several values for one entry are separate records, joined by “and”; a condition that tells them apart may be missing. Equal entries are not always repeated. Screen size: about 5,500 compounds; about 2,000 (36%) were called active. About 18% were inconclusive and are not listed. Rule as the data show it: active = normalized growth mostly below about 0.91 (no sharp cut-off); inconclusive = no clear call, values can overlap the other calls; inactive = mostly above about 0.92. Some of the results follow.

Assay: chemical genetic growth profiling, strain panel (AID 1159580);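 also: tested at 20 µM; growth read once vehicle control cultures reached saturation at 30 °C; 1 = growth at the plate median or of vehicle wells; lower values mean less growth of the strain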
Settings: S. cerevisiae deletion strains, growth OD

Measured: normalized growth

NC(N)=NCCCCN=C(N)N
inactive: locus YAL013W, strain DEP1, hits give low values 0.997 | locus YAL021C, strain ccr4, hits give low values 0.993 | locus YAL026C, strain drs2, hits give low values 0.984 | locus YAL030W, strain snc1, hits give low values 1 | locus YAL040C, strain CLN3, hits give low values 1.01 | locus YBL061C, strain skt5, hits give low values 1.01 | locus YBR009C, strain hhf1, hits give low values 1.01 | locus YBR021W, strain FUR4, hits give low values 1.04 | locus YBR023C, strain chs3, hits give low values 1.01 | locus YBR171W, strain sec66, hits give low values 0.986 | locus YBR229C, strain ROT2, hits give low values 0.957 | locus YBR231C, strain swc5, hits give low values 1 | locus YBR279W, strain paf1, hits give low values 0.992 | locus YCL011C, strain gbp2, hits give low values 1.01 | locus YCL016C, strain dcc1, hits give low values 1.01 | locus YCL029C, strain bik1, hits give low values 0.989 | locus YCL061C, strain MRC1, hits give low values 1 | locus YCL069W, strain vba3, hits give low values 0.984 | locus YCR088W, strain abp1, hits give low values 1 | locus YDL005C, strain med2, hits give low values 0.998 | locus YDL035C, strain GPR1, hits give low values 0.985 | locus YDL040C, strain nat1, hits give low values 1 | locus YDL074C, strain BRE1, hits give low values 0.957 | locus YDL101C, strain DUN1, hits give low values 0.953 | locus YDL134C, strain PPH21, hits give low values 0.995 | locus YDL185W, strain tfp1, hits give low values 0.968 | locus YDL192W, strain arf1, hits give low values 0.992 | locus YDR001C, strain nth1, hits give low values 1 | locus YDR069C, strain doa4, hits give low values 0.999 | locus YDR101C, strain arx1, hits give low values 1 | locus YDR137W, strain rgp1, hits give low values 1.01 | locus YDR150W, strain NUM1, hits give low values 0.983 | locus YDR159W, strain sac3, hits give low values 1 | locus YDR162C, strain NBP2, hits give low values 0.948 | locus YDR195W, strain ref2 0.984 | locus YDR297W, strain sur2, hits give low values 0.999 | locus YDR318W, strain mcm21, hits give low values 1.01 | locus YDR334W, strain swr1, hits give low values 0.99 | locus YDR335W, strain msn5, hits give low values 0.997 | locus YDR388W, hits give low values 0.996 | locus YDR392W, strain spt3, hits give low values 0.946 | locus YDR502C, strain sam2, hits give low values 0.991 | locus YEL003W, strain gim4, hits give low values 0.993 | locus YEL037C, strain rad23, hits give low values 0.964 | locus YEL061C, strain CIN8 (second series), hits give low values 0.991 | locus YEL061C, strain CIN8, hits give low values 0.989 | locus YER002W, strain NOP16, hits give low values 1 | locus YER015W, strain faa2, hits give low values 0.997 | locus YER016W, strain bim1, hits give low values 1 | locus YER110C, hits give low values 0.99 | locus YER111C, strain swi4, hits give low values 0.99 | locus YER155C, strain BEM2 (second series), hits give low values 1.01 | locus YER155C, strain BEM2, hits give low values 1 | locus YER167W, strain BCK2, hits give low values 1.01 | locus YFR010W, strain ubp6, hits give low values 0.98 | locus YGL078C, strain dbp3, hits give low values 0.996 | locus YGL086W, strain mad1, hits give low values 1.01 | locus YGL167C, strain pmr1, hits give low values 1.01 | locus YGL173C, strain kem1, hits give low values 0.995 | locus YGL227W, strain vid30, hits give low values 1 | locus YGL240W, strain doc1, hits give low values 1 | locus YGL248W, strain PDE1, hits give low values 0.994 | locus YGL253W, strain hxk2, hits give low values 1 | locus YGR078C, strain PAC10, hits give low values 0.969 and 0.994 | locus YGR135W, strain pre9, hits give low values 0.982 | locus YGR229C, strain SMI1, hits give low values 0.999 | locus YGR252W, strain gcn5, hits give low values 1.03 | locus YHR013C, strain ard1, hits give low values 1 | locus YHR027C, strain rpn1, hits give low values 1 | locus YHR030C, strain SLT2, hits give low values 1 and 0.976 | locus YHR079C, strain IRE1 (second series), hits give low values 1.01 | locus YHR079C, strain IRE1, hits give low values 0.986 | locus YHR094C, strain hxt1, hits give low values 1.01 | locus YHR129C, strain ARP1, hits give low values 0.994 | locus YHR142W, strain chs7, hits give low values 1 | locus YHR200W, strain rpn10, hits give low values 1.01 | locus YIL066C, strain RNR3, hits give low values 0.969 | locus YIL073C, strain SPO22, hits give low values 1.03 | locus YIL125W, strain kgd1, hits give low values 0.992 | locus YIR030C, strain dcg1, hits give low values 0.993 | locus YJL092W, strain hpr5, hits give low values 0.999 | locus YJL095W, strain BCK1 (second series), hits give low values 1.01 | locus YJL095W, strain BCK1, hits give low values 0.992 and 0.985 | locus YJL115W, strain asf1, hits give low values 0.993 | locus YJL129C, strain trk1, hits give low values 1.02 | locus YJL134W, strain LCB3, hits give low values 0.989 | locus YJL154C, strain vps35, hits give low values 0.992 | locus YJL164C, strain tpk1, hits give low values 1.01 | locus YJL166W, strain qcr8, hits give low values 1.01 | locus YJL168C, strain set2, hits give low values 0.992 | locus YJL187C, strain SWE1 (second series), hits give low values 0.969 | locus YJL187C, strain SWE1, hits give low values 1.01 | locus YJR043C, strain POL32, hits give low values 1.02 | locus YJR066W, strain TOR1, hits give low values 0.99 | locus YJR075W, strain HOC1, hits give low values 0.94
